Data: PubChem BioAssay AID1508600 (Functional Genomics Laboratory (NCATS/FGL), 2020)
Screen size: about 53,000 sequences; about 3,700 (7%) were called active.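 The calls were made as follows: active = gene knockdowns whose robust z-score for IL-1 alpha signal is at least 2 or at most -2, so actives lie on both sides; inactive = the rest.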 Shown is part of a subset that was picked to be rich in actives.

Test: Components of the Cytosolic LPS Sensing Pathway: Gene Identification via Genome-wide siRNA Screen;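 also: robust z of the log signal after scaling to non-targeting control siRNA wells of the plate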
Details: RAW264.7 macrophages, IL-1a HTRF, actives lie on both sides, screened at 100 nM (by protocol), cells primed 5 h with Pam3CSK4 first
Method in brief: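 Using IL-1a HTRF as read-out, the screen measured release from RAW264.7 cells after 48h siRNA knockdown (100 nM), 5 h Pam3CSK4 priming and 24 h cytosolic LipidA. Values were expressed relative to negative-control wells as robust z-scores.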
For GGAACAGACAGAGAACACATT against Tgm6, the z-score was 2.54 (active). For GGGAAAAAAAAAAAUCACCTT against Syne3, the z-score was -0.254 (inactive). With GCACUGGAAAAUUUCUAAUTT against Vmn2r7 the z-score was -0.0531 (inactive). For GCUUCAACAUGCUUUGUUUTT against A430010J10Rik, the z-score was -0.555 (inactive). With GGUUCCUCACAAGCAUUCUTT against Olfr818 the z-score was 0.276 (inactive). In the case of GGAAGCAAGGAAAAUCAUGTT against Lpo, the z-score is reported as -0.289 (inactive). In the case of GGACAAUUCCAUGCUUCCCTT against Il24, the z-score is reported as -0.00641 (inactive). With GCCUUGUAGACCAGUUCUATT against 9530085L02Rik the z-score was 2.15 (active). In the case of GCGAUUUAUUGCCAAGCCCTT against Cers5, the z-score is reported as 0.596 (inactive). In the case of GGUGAGAAGACCAUUGAUUTT against Insr, the z-score is reported as 0.459 (inactive). In the case of GGAGGCAGCUCCUAUGAUGTT against Rbm28, the z-score is reported as 0.378 (inactive). For GCUUGAUGACUACCACUGATT against Rrp36, the z-score was 0.496 (inactive). For GGGUCCUCUUUAAAAGGCUTT against Smc6, the z-score was -1.1 (inactive). In the case of GGACGUGUAGCUUGGAAUATT against Rnf26, the z-score is reported as 5.33 (active). With GGAUGUUUGGACAUCAUUUTT against 2610002M06Rik the z-score was 0.204 (inactive). With GCUUUACUAUGUGAGAAAUTT against Ryk the z-score was -1.89 (inactive). For CCCAUCUCACUAUUUAAUATT against Lrrc3b, the z-score was -1.23 (inactive). For GGAAUAAUCCCAGUUCUCUTT against Tmem101, the z-score was -1.04 (inactive). For GGUUCUGGAAGAAGAAAAGTT against Irgq, the z-score was 1.31 (inactive). For GGUGGAAGAGGAGAGUGAATT against Ncl, the z-score was -0.284 (inactive). In the case of GGUCAUAGCACCAUGUUCUTT against Gata5, the z-score is reported as 0.831 (inactive). In the case of CCUUUAUGAAUGAACAGGGTT against Cnot7, the z-score is reported as -0.266 (inactive). With GGAGCUGUAAAGGCUACAATT against Sulf2 the z-score was 4.14 (active). With GGAGAUCUUCAACUGCCACTT against Rps6kl1 the z-score was 0.842 (inactive). For GCACGGUAUCUCGAAGUCGTT against Spata18, the z-score was -0.785 (inactive). With GGAAAAGGUGACCUGUCUCTT against Slc44a1 the z-score was -1.77 (inactive). In the case of GGAAAUUGCUCAAAAAAGGTT against Asb3, the z-score is reported as 0.725 (inactive). For GGCCUCUAUCUUCCAACAATT against Tent4a, the z-score was -2.06 (active). For GGAUGUAAAGAGGAAUCUCTT against Abca16, the z-score was -0.748 (inactive). For GGACUAUGUGGCCCAGUGUTT against Nat8f5, the z-score was -1.11 (inactive). In the case of CCGCGUCUUGCUAUGGAAGTT against Baiap2l2, the z-score is reported as 0.79 (inactive). With GGAAUUUCAUGGCAAGGGUTT against Fmc1 the z-score was 0.652 (inactive). For GGAAAUCAGUGAACAUCUUTT against Tshr, the z-score was 0.525 (inactive). For CGAUUUCCCAAGUUAUUACTT against Nxf1, the z-score was -2.26 (active). With GGGUUUUUUUAGAGAGAUUTT against Susd3 the z-score was -2.11 (active). For CCUUAAACAGCUUUUCAGATT against Dync2h1, the z-score was 0.472 (inactive). For GGUUAUAGCUUCAAUAGCUTT against Bphl, the z-score was -0.61 (inactive). For GGGUUGUUUGUCUUGUUCGTT against Rspo2, the z-score was 0.847 (inactive). For GGGAGUUCUCUAAAUGCUUTT against Olfr482, the z-score was 1.52 (inactive). In the case of GGGAAUUUAUGCAUUAGCATT against Kif2a, the z-score is reported as 0.111 (inactive). For “GGGAUUGUGAAUUUCAUGUTT against Gca”, the z-score was 1.3 (inactive). In the case of CGAGAGCUAAAAAGAGUAATT against Chd1, the z-score is reported as 0.42 (inactive). In the case of GCCAUACCUUCAACUGUCGTT against Ncoa2, the z-score is reported as -2.42 (active). For GCAAGCAGAGAUGUUACAUTT against Olfr1284, the z-score was -0.975 (inactive). With GCAGUUCUGGUUCUGUCUGTT against Nudcd3 the z-score was -0.203 (inactive). For GGAAAGUGUUUUCUCAUGATT against Klf9, the z-score was -0.23 (inactive). With “GGGACUUAAGUGAAGUUCATT against Ogfod2” the z-score was 0.232 (inactive). With GGAAUUGCACUUUUCCAAUTT against Phlda1 the z-score was 0.481 (inactive). With GGCAGUAUUGACUCCUACCTT against 6430548M08Rik the z-score was -0.973 (inactive). In the case of GGUACUUUGGAGAUUGUAATT against Rdh14, the z-score is reported as -0.462 (inactive). With GGGAGAGUUCCAUAAAUUGTT against Narf the z-score was -0.728 (inactive). For GGUAACAUGGCAGAUUUUATT against Aif1l, the z-score was 0.618 (inactive). With GGAAGUCCUUGCAUUCCUCTT against Dlec1 the z-score was 0.816 (inactive). For CCGCGCCGUUGAUUCAUUUTT against Spata17, the z-score was 1.08 (inactive). For GGUUAUGAUCGGCAUCGCUTT against Fam24a, the z-score was -1.46 (inactive). With GGUGUUAAGUCACAAAAUGTT against Meis2 the z-score was 1.59 (inactive). In the case of GGAAAGGAUAAAGUAUAUCTT against Aspm, the z-score is reported as -0.0167 (inactive). For GGACUACAGUCAUUAUUCATT against Sycp2, the z-score was 3.25 (active). For GGAGAAAUACAACUGAAAATT against Pcdhb7, the z-score was -0.0269 (inactive). In the case of GCUCCAACUACAUUGACUATT against Olfr1410, the z-score is reported as -0.396 (inactive). In the case of GGAUUUCAAAUGGAAACAATT against Vmn1r45, the z-score is reported as -1.15 (inactive). With GGCAGUGCUGGCAACAAAUTT against Hsd3b5 the z-score was -0.884 (inactive). In the case of GAACACAAAUCUAGUAGACTT against Olfr1109, the z-score is reported as 0.278 (inactive). For GGAUGAACACUGUUACAAATT against Tusc3, the z-score was 0.352 (inactive). With GGCGUAACCUAACAUGGGATT against Clec1b the z-score was -1.35 (inactive). With GGAUCUUCCUCAUCACCCUTT against Ube4a the z-score was 0.657 (inactive). For CAAAGCCACCUCGCCCUAUTT against Nkx2-6, the z-score was -0.0586 (inactive). With GGCGAUUCUGGCUCUCUUUTT against Commd9 the z-score was 1.28 (inactive). For GCCUUCGUCUCCAAGUAUATT against Plagl1, the z-score was -0.305 (inactive). In the case of GGAUGUACUUUGUUAAGGCTT against Tert, the z-score is reported as 2.78 (active). In the case of CCGAGUAAUUGGAAGUGGUTT against Ldha, the z-score is reported as 2.08 (active). In the case of GGAGAAAAGUACCAAGAUGTT against Ifi27l2b, the z-score is reported as -1.15 (inactive). In the case of GGAGUAUUACCUGGUUAAGTT against Suv39h1, the z-score is reported as -1.18 (inactive). For GGUGUGUUCCCAACUGGUGTT against Olfr1124, the z-score was 2.04 (active). For GCCUUGACAGAGGUAUUGATT against Ovgp1, the z-score was -1.46 (inactive). For CGAGAGUGAUGCGCAUUUCTT against Sf3b5, the z-score was -3.04 (active). With GGGCUGAUGCUUAAACAAATT against Vmn1r72 the z-score was -2.19 (active). For GGUUUCGAACUGAUGAAGCTT against Nemf, the z-score was 0.284 (inactive). For GCACGUAGUAAGAUGUUACTT against Cnot9, the z-score was -0.969 (inactive). For GGUCUACAACCAAAUCUGCTT against Clec7a, the z-score was -0.531 (inactive). In the case of GGGACACUACCCUGAUGAUTT against Vmn1r205, the z-score is reported as -2.05 (active). For GGCCAAGAAGACAAGAAAATT against Ddx54, the z-score was 0.502 (inactive). In the case of GCAAAUCGACCACUUUCCGTT against Cacng2, the z-score is reported as 4 (active). In the case of GGCCUUGGUGAAAAUGCAGTT against Plaat1, the z-score is reported as -2.07 (active). In the case of GGAGGCAUACAUGACAAAATT against Cop1, the z-score is reported as 0.953 (inactive). For GGAAUACAUUCCUUUUAAGTT against Gpx3, the z-score was -1.27 (inactive). For GGCCAGAACUUAAAUUUUCTT against Nbr1, the z-score was 0.658 (inactive). For GGUUGUUAGAGAUUUGACCTT against Kctd12, the z-score was -0.208 (inactive). For CCUUCAACCUUCGAGAUACTT against Kcnh2, the z-score was -0.417 (inactive). With CCUCCAGGAUUAUCGUGAUTT against Dnajc6 the z-score was -1.22 (inactive). For GGGAGAUCUUGACAAAUUCTT against Aplp1, the z-score was 2.32 (active). With GGCUUAUCAUAUGAAGACATT against Aplp2 the z-score was 2.33 (active). In the case of CCAAUAACUACUCAUACCCTT against Ints1, the z-score is reported as 0.105 (inactive). In the case of GGAGUCUGCUGGUUUAGUGTT against Fmc1, the z-score is reported as 0.0551 (inactive). With GGAUCUGACACACAUGAUCTT against Med16 the z-score was 2.3 (active). With GGCUCAAGGCUGAGUUUCATT against En2 the z-score was 0.704 (inactive). With CCGAAAUGUGUGUUUUAAATT against Vapb the z-score was 1.57 (inactive). In the case of GGGCAGGAAAAAAAAUUCATT against Vps13b, the z-score is reported as 1.68 (inactive). For CCAAAUUGUCUCUUCUAACTT against Dnah1, the z-score was 0.0269 (inactive). In the case of GGAAACAGUAGAAGAUGAGTT against Fam220a, the z-score is reported as 0.151 (inactive). With GCUGAAGUCUCUUCAAUGCTT against Trappc6b the z-score was -0.71 (inactive). In the case of GGAUAUGAAACAAUAACAGTT against Arid5b, the z-score is reported as -0.349 (inactive). With GGAAACAUGUCCUCACACATT against Top3b the z-score was 1.41 (inactive). With GCUGUUUUAUCUCCAAUGGTT against Araf the z-score was 1.73 (inactive). In the case of GGACUUCUUCACCAUCUGGTT against Lcat, the z-score is reported as -1.3 (inactive). In the case of GGUGGCGGGAGAUGUUUUUTT against Pex6, the z-score is reported as 0.85 (inactive). For GGGAGCUAGCAAAAUCGGATT against Eif4g3, the z-score was 0.714 (inactive). In the case of GGAAGAGCAUGAGUCGUUUTT against Scarb2, the z-score is reported as -0.122 (inactive).
